Laboratory results reported in PubChem BioAssay (NCI).
This is part of a sample that, as a whole, favours compounds with a hit. Of some 83,000 tested, about 20% had one in any assay.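 In brief: 96-well plates, 48 h treatment, single concentration, percent growth endpoint.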 A number with no mark means an inactive call. Activity calls are given as the source filed them. The calls were made as follows: active = growth percent below 10; inactive = the rest.

Experiments:
Assay in all cases: NCI-60 one-dose screen, 48 h (100 = growth as untreated, 0 = no growth, -100 = all killed)
Conditions in all cases: 10 µM unless noted
[1] = test system: SR leukemia
[2] = test system: RPMI-8226 leukemia
[3] = test system: OVCAR-8 ovarian
[4] = test system: OVCAR-5 ovarian
[5] = test system: OVCAR-4 ovarian
[6] = test system: SK-OV-3 ovarian
[7] = test system: IGROV1 ovarian
[8] = test system: OVCAR-3 ovarian
[9] = test system: HS 578T breast
[10] = test system: NCI/ADR-RES ovarian

Compound `COc1ccc(-c2nn(-c3ccccc3)cc2/C=C/C(=O)NNC(=O)Nc2ccc(C)cc2)cc1` has a growth [1] of 64%, a growth [2] of 93.3% and a growth [3] of 98.1%. The growth [4] was 103%, the growth [5] was 101% and the growth [6] was 92.8%. For the same compound, the growth [7] was 93%, the growth [8] was 107% and the growth [9] was 99.7%. It also gave a growth [10] of 92.8%.

With `C=C1C(=O)O[C@H]2[C@H]1CC/C(COC(=O)/C=C/C(=O)OC/C1=C/CC[C@@]3(C)O[C@H]3[C@H]3OC(=O)C(=C)[C@@H]3CC1)=C\CC[C@@]1(C)O[C@@H]21` the growth [1] was 7.6% (active), the growth [2] was -15.2% (active) and the growth [3] was 62.7%. It also gave a growth [4] of 88.8%, a growth [5] of 86.2% and a growth [6] of 110%. For the same compound, the growth [7] was 87.6%, the growth [8] was -0.457% (active) and the growth [9] was 90.2%. The growth [10] was 96.5%.

`Nc1c(C(=O)Nc2cccc(Cl)c2)sc2nc3c(cc12)CCCC3` showed a growth [1] of 53.9%, a growth [2] of 93.6% and a growth [3] of 93%. It also gave a growth [4] of 93.4%, a growth [5] of 90.9% and a growth [6] of 96.2%. For the same compound, the growth [7] was 106%, the growth [9] was 97.7% and the growth [10] was 101%.

In the case of `CN1CCN(CC(=O)Nc2ccc3ncnc(Nc4ccc(Oc5cccc(C(F)(F)F)c5)c(Cl)c4)c3c2)CC1`, the growth [1] is reported as -6.28% (active), the growth [2] is reported as -12.7% (active) and the growth [3] is reported as 20.9%. For the same compound, the growth [4] was 52.9%, the growth [5] was -18.8% (active) and the growth [6] was 23.2%. The growth [7] was -44.6% (active), the growth [8] was 4.81% (active) and the growth [9] was -12% (active). It also gave a growth [10] of 46.1%.

`Cn1cc(-c2nn3cc(-c4cccs4)nc3s2)c2cc(F)ccc21` showed a growth [1] of 11.8%, a growth [2] of 31.2% and a growth [3] of 51.4%. For the same compound, the growth [4] was 42.7%, the growth [5] was 60.5% and the growth [6] was 44.9%. The growth [7] was 35.3%, the growth [8] was 5.2% (active) and the growth [9] was 1.66% (active). It also gave a growth [10] of 21.1%.

`C=CC(=O)Nc1ccc(Nc2nccc(-c3ccc(N4CCCC4)c(C#N)c3)n2)cc1` was tested, and the growth [1] was -3.35% (active), the growth [2] was -10.3% (active) and the growth [3] was 65.9%. For the same compound, the growth [4] was 73.4%, the growth [5] was 47.3% and the growth [6] was 8.26% (active). For the same compound, the growth [7] was 35.9%, the growth [8] was 14.1% and the growth [9] was -5% (active). The growth [10] was 57.2%.

In the case of `Cc1nc2c(=O)nc3s/c(=C\c4ccco4)c(=O)n3c2nc1C`, the growth [1] is reported as 94.2%, the growth [2] is reported as 116% and the growth [3] is reported as 96.1%. The growth [4] was 101%, the growth [5] was 101% and the growth [6] was 102%. The growth [7] was 93.4%, the growth [8] was 105% and the growth [9] was -95.1% (active). For the same compound, the growth [10] was 93.5%.

For `C[C@@H]1O[C@@H](O[C@@H]2C[C@H](c3ccc4c(c3O)C(=O)C3=C(C4=O)[C@@]4(O)C(=O)C[C@](C)(O)C[C@@]4(O)C=C3)O[C@H](C)[C@H]2O)CC[C@@H]1O[C@H]1C[C@@H](O)[C@H](O)[C@@H](C)O1`, the growth [1] was 89.6%, the growth [2] was 95.3% and the growth [3] was 98.2%. It also gave a growth [4] of 110%, a growth [5] of 87.1% and a growth [6] of 111%. It also gave a growth [7] of 96.4%, a growth [9] of 105% and a growth [10] of 97%.

In the case of `COc1ccc(C2=NN(C(C)=O)C(c3cn(-c4ccccc4)nc3-c3ccc(Cl)cc3)C2)cc1` (stereo not given), the growth [1] is reported as 10.7%, the growth [2] is reported as 37.3% and the growth [3] is reported as 17.1%. For the same compound, the growth [4] was 68.1%, the growth [5] was -23.5% (active) and the growth [6] was 38.1%. For the same compound, the growth [7] was 54.1%, the growth [9] was 26.2% and the growth [10] was 15.3%.

`C=CCOC(=O)C1=C(C)N(CC)C(=O)NC1c1c(Cl)n(C)c2ccccc12` (stereo not given) showed a growth [1] of 96.1%, a growth [2] of 93.8% and a growth [3] of 98.2%. For the same compound, the growth [4] was 90%, the growth [6] was 102% and the growth [7] was 98.9%. For the same compound, the growth [8] was 108% and the growth [9] was 96.4%.
